In the library only some 10% were active in any assay of this set; here they are far more common.
Lamin A splicing = qHTS Assay for Modulators of Lamin A Splicing; HeLa LMNA splicing GFP/RFP minigene ratio, 48 h; Potency, µM (doses to about 46.1 µM), without a hit: at the top dose ratio change, negative = inhibition, hits mostly inhibitors; hit rate 0.01% among 200,000; AID 1487, 2009; active means well fitted inhibition curve with a large enough effect in the signal ratio, with a control signal flat, not every such curve was filed as active; inconclusive means small, poorly fitted or top-dose-only effect, or effect the other way, or a change in a side signal; the % refers to the signal ratio; further: potency means the concentration at half of the fitted maximal effect
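Read-out is the ratio of GFP to DsRed2 object intensity, acquired by 488 nm laser-scanning cytometry on HeLa lamin A-EGFP minigene reporter cells. Compound incubation 48 hrs at 37 °C in Opti-MEM with 2% FBS; DMSO 0.5% final.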
PNC assembly inh = High Content Assay for Compounds that inhibit the Assembly of the Perinucleolar Compartment; PC3M PTB-GFP, PNC prevalence imaging, 16 h; hits give low values; hit rate 3.1% among 140,000; activity change (PNC), negative = inhibition, % at 10 µM; AID 2417, 2010;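 active means readout at or below -70, meaning at least 70% loss of cells showing the perinucleolar compartment, a nuclear body marking cancer cells; inconclusive means readout between -30 and a set limit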;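 further: plate controls were DMSO wells for no effect and camptothecin positive control wells for full effect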
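Compounds are pinned in duplicate onto adhered PC3M cells stably expressing GFP-tagged PTB and incubated 16 h at 37 C. Cells are then fixed, nuclei stained with Hoechst, and PNC-positive cells counted.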
KinaseGlo FLuc = Counterscreen for Luciferase (Kinase-Glo TM) Inhibition | AID 1379, 2008 | Kinase-Glo luciferase, ATP luminescence, 8 min | Potency, µM (titrated, usually from 38.3 µM), inactives show at the highest dose activity change, negative = inhibition, hits mostly inhibitors | Luciferin 4-monooxygenase (Photuris pensylvanica), Q27757 | hit rate 0.28% among 200,000; active means well fitted inhibition curve with a large enough effect; inconclusive means small, poorly fitted or top-dose-only effect; further: potency means the concentration at half of the fitted maximal effect; nearly all actives have a fitted effect of over 60% in size
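Compounds were added to a substrate mix at pH 7.2 (50 mM imidazole, 10 uM ATP, within the enzyme's linear range), followed by Kinase-Glo detection reagent; luminescence was measured after 8 minutes at ambient temperature.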
HPGD inh = qHTS Assay for Inhibitors of HPGD (15-Hydroxyprostaglandin Dehydrogenase) | hit rate 4.3% among 150,000 | 15-hydroxyprostaglandin dehydrogenase [NAD(+)] (Homo sapiens), P15428 | purified HPGD, NADH fluorescence kinetic, PGE2 substrate | Potency, µM, for inactives: at the highest dose activity change, negative = inhibition, most hits filed as inhibitors | AID 894, 2007; further: potency means the concentration at half of the fitted maximal effect
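20 nM HPGD preincubated 15 min at room temperature with compound in 50 mM Tris-HCl pH 8, 0.01% Tween 20. Started with 1 mM NAD+ and 30 uM prostaglandin E2; NADH fluorescence (360/450 nm) read 5 times over 30-s intervals, last minus first.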
ALDH1A1 inh = qHTS Assay for Inhibitors of Aldehyde Dehydrogenase 1 (ALDH1A1); Purified ALDH1A1, NADH fluorescence, propionaldehyde substrate; hit rate 7.3% among 220,000; Aldehyde dehydrogenase 1A1 (Homo sapiens), P00352; Potency, µM (doses to about 75.3 µM), for inactives: at the highest dose activity, negative = inhibition, usual class: inhibitors;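 further: potency means the concentration at half of the fitted maximal effect; plate controls were no enzyme wells and a reference inhibitor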
Target sequence (P00352 whole entry, looked up): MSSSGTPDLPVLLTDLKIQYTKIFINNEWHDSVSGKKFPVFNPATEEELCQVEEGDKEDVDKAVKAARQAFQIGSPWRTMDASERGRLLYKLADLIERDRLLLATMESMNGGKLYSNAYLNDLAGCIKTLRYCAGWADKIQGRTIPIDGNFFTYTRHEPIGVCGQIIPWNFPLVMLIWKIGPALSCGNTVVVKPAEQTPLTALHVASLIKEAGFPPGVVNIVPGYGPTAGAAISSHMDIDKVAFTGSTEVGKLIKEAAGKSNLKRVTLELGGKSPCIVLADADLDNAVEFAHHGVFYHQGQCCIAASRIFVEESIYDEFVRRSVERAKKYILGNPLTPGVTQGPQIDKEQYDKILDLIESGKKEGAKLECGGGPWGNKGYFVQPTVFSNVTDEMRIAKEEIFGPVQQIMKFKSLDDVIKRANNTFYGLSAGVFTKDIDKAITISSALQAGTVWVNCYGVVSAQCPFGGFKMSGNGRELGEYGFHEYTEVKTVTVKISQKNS
* marks the source's active call; other numbers are inactive results; ! = not active in a repeat; [ ] = dose if it differs, or a comment. Unless noted, the call rests on the fitted dose curve; in most records, active means well fitted inhibition curve with a large enough effect (not every such curve was filed as active); inconclusive means small, poorly fitted or top-dose-only effect, or another doubt; inactive means no such curve, though single readings can be large or run the other way. Unless noted, on the % scale 0 is the no-effect control and ±100 the full control effect.

Screening CC1=NN(c2ccccc2)C(=O)/C1=C/c1c(O)[nH]c(=O)[nH]c1=O returned KinaseGlo FLuc 0% and ALDH1A1 inh inconclusive.
Screening CC1=NN(c2ccccc2)C(=O)/C1=C/c1c(O)[nH]c(=S)[nH]c1=O returned Lamin A splicing 1%, PNC assembly inh 31, KinaseGlo FLuc 0%, HPGD inh 20µM* and ALDH1A1 inh inconclusive.
`O=C=NC1CCCCC1` gave HPGD inh -4% and ALDH1A1 inh 28µM*!.
Screening Cc1cccc(N2C(=O)/C(=C/c3ccc(N4CCN(C)CC4)o3)C(=O)NC2=S)c1C returned Lamin A splicing 8%, PNC assembly inh 13, KinaseGlo FLuc -13%, HPGD inh -37% and ALDH1A1 inh 14µM*.
For O=C(O)/C=C\C(=O)Nc1ccc(Oc2ccc(Br)cc2)cc1 the results were Lamin A splicing 22%[46 µM], KinaseGlo FLuc -2% and ALDH1A1 inh 1.4µM*.
COc1cc(O)c(C(=O)c2ccccc2)cc1S(=O)(=O)O was read as Lamin A splicing inconclusive, KinaseGlo FLuc -1%[39.9 µM], HPGD inh -1% and ALDH1A1 inh 13µM*.
C/C(CC(c1ccccc1)c1c(O)c2ccccc2oc1=O)=N\NC(N)=S (stereo not drawn) was read as Lamin A splicing inconclusive, PNC assembly inh -16, KinaseGlo FLuc 18%, HPGD inh inconclusive and ALDH1A1 inh inconclusive.
c1ccc2c([C@@H]3CCN(CCN4CCOCC4)C3)c[nH]c2c1 was read as KinaseGlo FLuc 0%[7.66 µM], HPGD inh -2% and ALDH1A1 inh -2%[13.5 µM].
Screening COc1ccc(CCNCc2ccncc2)cc1OC returned Lamin A splicing 11%, PNC assembly inh 34, KinaseGlo FLuc -3%, HPGD inh -8% and ALDH1A1 inh 13µM*.
`C[N+]1(C)C2CC[C@H]1CC(OC(=O)[C@@H](CO)c1ccccc1)C2` (stereo partly drawn) gave Lamin A splicing inconclusive, KinaseGlo FLuc -2%[7.66 µM], HPGD inh -5% and ALDH1A1 inh -7%[13.5 µM].
For CCCC[N+]12C3CC(C(CC)[C@H]1O)[C@@H]1C(O)C4(C[C@@H]12)c1ccccc1N(C)C34 (stereo partly drawn) the results were KinaseGlo FLuc -11%, HPGD inh -17% and ALDH1A1 inh 0%.
For C=CCc1c(C)[nH]c(=S)c(C#N)c1C the results were Lamin A splicing 8%, PNC assembly inh 28, KinaseGlo FLuc 5%, HPGD inh 4µM* and ALDH1A1 inh 4.5µM*.
Screening CCOC(=O)[C@@H]1[C@@H]2c3ccccc3-c3ccccc3[C@H]2C[C@H]1O returned KinaseGlo FLuc -4%[7.66 µM], HPGD inh -8% and ALDH1A1 inh 14%[13.5 µM].
Screening CC(C)=C[C@H]1[C@@H](C(=O)OCc2cc3c(cc2Cl)OCO3)C1(C)C returned KinaseGlo FLuc -3%[7.66 µM], HPGD inh -7% and ALDH1A1 inh -13%[13.5 µM].
O=C(Cc1ccccc1)N1CCN(Cc2c[nH]c3ccccc23)CC1 was read as Lamin A splicing inconclusive, PNC assembly inh -23, KinaseGlo FLuc 13%, HPGD inh -9% and ALDH1A1 inh 25µM*.
`O=C(Cc1ccccc1)N1CCN(Cc2ccccn2)CC1` gave Lamin A splicing -11%, PNC assembly inh -84*, KinaseGlo FLuc 0%, HPGD inh -6% and ALDH1A1 inh inconclusive.
Screening COC1=CC(=O)OC(CCc2ccccc2)C1 (stereo not drawn) returned HPGD inh -6% and ALDH1A1 inh -9%.
Screening COc1cc(C2C(C#N)=C(N)Oc3cc(O)ccc32)cc(OC)c1OC (stereo not drawn) returned Lamin A splicing inconclusive, PNC assembly inh -91*, KinaseGlo FLuc -2%, HPGD inh -13% and ALDH1A1 inh inconclusive.

Assay outcomes from PubChem.
